From PubChem BioAssay (NCI)
About 83,000 compounds went through this panel and 20% of them were active in at least one assay; those are over-represented in the sample as a whole.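 Growth was measured after 48 h exposure to one concentration of compound in 96-well plates. Values under 10 count as active.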 Active and inactive are the calls of the source.

Experiments:
Test in all cases: NCI-60 one-dose screen, 48 h (100 = growth as untreated, 0 = no growth, -100 = all killed)
Conditions in all cases: 10 µM unless noted
HCT-15 colon = test system: HCT-15 colon
HT29 colon = test system: HT29 colon
SNB-75 CNS = test system: SNB-75 CNS
SNB-19 CNS = test system: SNB-19 CNS
PC-3 prostate = test system: PC-3 prostate
SK-MEL-5 melanoma = test system: SK-MEL-5 melanoma
UACC-62 melanoma = test system: UACC-62 melanoma
LOX IMVI melanoma = test system: LOX IMVI melanoma
SK-MEL-28 melanoma = test system: SK-MEL-28 melanoma
U251 CNS = test system: U251 CNS

Measured: growth

O=C1/C(=C/c2ccccc2O)C(=S)SN1Cc1ccco1
inactive: HCT-15 colon 91.6% | HT29 colon 87.6% | SNB-75 CNS 70.2% | SNB-19 CNS 111% | PC-3 prostate 93.3% | SK-MEL-5 melanoma 95.8% | UACC-62 melanoma 94.4% | LOX IMVI melanoma 34.7% | SK-MEL-28 melanoma 92%

O=C(CN1CCN(c2ccc(Cl)cc2)CC1)N1CCN(c2nnc(-c3ccc(Cl)cc3)c(-c3ccc(Cl)cc3)n2)CC1
inactive: HCT-15 colon 59% | HT29 colon 57.3% | SNB-75 CNS 75.6% | SNB-19 CNS 78% | U251 CNS 74.2% | SK-MEL-5 melanoma 58.2% | UACC-62 melanoma 69.9% | LOX IMVI melanoma 51.8% | SK-MEL-28 melanoma 93.6%

O=C(N/N=C/c1cccc([N+](=O)[O-])c1)c1ccc(Br)o1
inactive: HCT-15 colon 127% | HT29 colon 105% | SNB-75 CNS 98.5% | SNB-19 CNS 83.5% | U251 CNS 110% | SK-MEL-5 melanoma 97.3% | UACC-62 melanoma 102% | LOX IMVI melanoma 112% | SK-MEL-28 melanoma 133%

[N-]=[N+]=NCc1cccc(/C(O)=C/C(=O)C(=O)O)c1
inactive: HCT-15 colon 113% | HT29 colon 83.9% | SNB-75 CNS 73.6% | SNB-19 CNS 101% | U251 CNS 103% | SK-MEL-5 melanoma 106% | UACC-62 melanoma 92.4% | LOX IMVI melanoma 92.6% | SK-MEL-28 melanoma 82.1%

COc1cc(/C(Cl)=C/C=C/C(=O)c2c(C)[n+]([O-])c3ccc(Cl)cc3[n+]2[O-])cc(OC)c1OC
active: LOX IMVI melanoma -18.3%
inactive: HCT-15 colon 11.5% | HT29 colon 14.1% | SNB-75 CNS 19.8% | SNB-19 CNS 51.2% | PC-3 prostate 40% | SK-MEL-5 melanoma 14.2% | UACC-62 melanoma 21.2% | SK-MEL-28 melanoma 33.5%

CC(NNC(=S)N1CCCCCC1)c1ccc2ccccc2n1 (stereo unspecified)
inactive: HCT-15 colon 30.8% | HT29 colon 35.9% | SNB-75 CNS 71.4% | SNB-19 CNS 44.1% | PC-3 prostate 34.6% | SK-MEL-5 melanoma 30.9% | UACC-62 melanoma 11.3% | LOX IMVI melanoma 29.6% | SK-MEL-28 melanoma 54.7%

O=C(N/N=C/c1ccc(Cl)cc1Cl)c1ccccc1Nc1cccc(C(F)(F)F)c1
inactive: HCT-15 colon 72.5% | HT29 colon 86.7% | SNB-75 CNS 78% | SNB-19 CNS 76.1% | U251 CNS 22.4% | SK-MEL-5 melanoma 53.5% | UACC-62 melanoma 65.6% | LOX IMVI melanoma 50% | SK-MEL-28 melanoma 92.2%

O=C(c1ccc(Cl)cc1)c1ccc(Cl)cc1
inactive: HCT-15 colon 113% | HT29 colon 102% | SNB-75 CNS 112% | SNB-19 CNS 109% | PC-3 prostate 110% | SK-MEL-5 melanoma 96.4% | UACC-62 melanoma 103% | LOX IMVI melanoma 103% | SK-MEL-28 melanoma 106%

Cc1c2oc3c(C)ccc(C(=O)OC(C)C4NC(=O)C(C(C)C)N(C)C(=O)CN(C)C(=O)C5CCCN5C(=O)C(C(C)C)NC4=O)c3nc-2c(C(=O)OC(C)C2NC(=O)C(C(C)C)N(C)C(=O)CN(C)C(=O)C3CCCN3C(=O)C(C(C)C)NC2=O)c(N)c1=O (stereo unspecified)
inactive: U251 CNS 14.8%
active: HCT-15 colon 7.36% | HT29 colon -29.2% | SNB-75 CNS -73.8% | SNB-19 CNS 3.31% | SK-MEL-5 melanoma -92% | UACC-62 melanoma -71% | LOX IMVI melanoma 4.35% | SK-MEL-28 melanoma -20.8%

CC(C)=CCNc1ncnc2c1ncn2C1OC(COP(=O)(O)O)C(O)C1O (stereo unspecified)
inactive: HCT-15 colon 31.6% | HT29 colon 31.6% | SNB-75 CNS 65.2% | SNB-19 CNS 89.5% | PC-3 prostate 12% | SK-MEL-5 melanoma 81.1% | UACC-62 melanoma 69.6% | SK-MEL-28 melanoma 85.7%
active: LOX IMVI melanoma -61.3%

CN1C(=O)C(C2=NN(C=O)C(c3ccc(F)cc3)C2)C(=O)N(C)C1=O (stereo unspecified)
inactive: HCT-15 colon 101% | HT29 colon 91.7% | SNB-75 CNS 93.5% | SNB-19 CNS 92.4% | U251 CNS 92.3% | UACC-62 melanoma 100% | LOX IMVI melanoma 90.4% | SK-MEL-28 melanoma 111%

CC(=O)Nc1ccc(C(=O)COc2cccc(/C=C3\CCc4ccccc4C3=O)c2)cc1
inactive: HCT-15 colon 89% | HT29 colon 101% | SNB-75 CNS 78.7% | SNB-19 CNS 94.1% | U251 CNS 83.4% | SK-MEL-5 melanoma 64.4% | UACC-62 melanoma 83.6% | LOX IMVI melanoma 71.5% | SK-MEL-28 melanoma 109%

O=C(COc1cccc(/C=C2\Oc3ccc4ccccc4c3C2=O)c1)c1ccc([N+](=O)[O-])cc1
active: LOX IMVI melanoma -30.3%
inactive: HCT-15 colon 89.5% | HT29 colon 96.5% | SNB-75 CNS 81.4% | SNB-19 CNS 100% | U251 CNS 94.5% | SK-MEL-5 melanoma 87.2% | UACC-62 melanoma 81.1% | SK-MEL-28 melanoma 124%

O=C(NCCCl)NCCN1c2nc3ccccc3cc2Sc2cc3ccccc3nc21
inactive: HCT-15 colon 51.9% | HT29 colon 36.2% | SNB-19 CNS 63.9% | U251 CNS 34.8% | UACC-62 melanoma 47.4% | LOX IMVI melanoma 49.7% | SK-MEL-28 melanoma 86.4%
active: SNB-75 CNS -5.93% | SK-MEL-5 melanoma 9.61%

CSc1nc2nc3c(nc2c(=O)n1C)C(=O)c1ccccc1C3=O
active: HCT-15 colon -72.1% | HT29 colon -21.1% | SNB-75 CNS -98.3% | SNB-19 CNS -66.2% | PC-3 prostate -6.56% | SK-MEL-5 melanoma -96.4% | UACC-62 melanoma -68.2% | LOX IMVI melanoma -70.9% | SK-MEL-28 melanoma -60.7%

O=C1C=CC(=O)N1c1ccccc1N1C(=O)C=CC1=O
inactive: HCT-15 colon 99.6% | HT29 colon 99.2% | SNB-75 CNS 91.7% | SNB-19 CNS 91% | U251 CNS 108% | SK-MEL-5 melanoma 106% | UACC-62 melanoma 87.4% | LOX IMVI melanoma 97.2% | SK-MEL-28 melanoma 114%

COc1cccc(C=Nc2cc(C(C)C)c(O)cc2C)c1O
inactive: HCT-15 colon 96% | HT29 colon 103% | SNB-75 CNS 88.3% | SNB-19 CNS 93.2% | U251 CNS 96% | SK-MEL-5 melanoma 104% | UACC-62 melanoma 91.9% | LOX IMVI melanoma 94.8% | SK-MEL-28 melanoma 116%

Cc1[nH]c(=O)[nH]c(=O)c1CCSSCCc1c(C)[nH]c(=O)[nH]c1=O
inactive: HCT-15 colon 113% | HT29 colon 99.2% | SNB-75 CNS 97.1% | SNB-19 CNS 105% | PC-3 prostate 99.6% | SK-MEL-5 melanoma 103% | UACC-62 melanoma 104% | LOX IMVI melanoma 97.8% | SK-MEL-28 melanoma 114%

O=C(/C=C/c1cccc(O)c1)c1cccc(-n2cc(-c3ccccc3)[nH]c2=O)c1
active: HCT-15 colon -18.9% | HT29 colon 9.73% | U251 CNS -77% | LOX IMVI melanoma -69.5%
inactive: SNB-75 CNS 41.2% | SNB-19 CNS 50% | SK-MEL-5 melanoma 55.3% | UACC-62 melanoma 55.7% | SK-MEL-28 melanoma 30.8%

C[C@]12CC[C@H](O)CC1=CC[C@@H]1[C@@H]2CC[C@]2(C)C(c3cccnc3)=CC[C@@H]12
inactive: HCT-15 colon 56.8% | HT29 colon 24% | SNB-75 CNS 52.4% | SNB-19 CNS 72.7% | U251 CNS 67% | SK-MEL-5 melanoma 25.9% | UACC-62 melanoma 53.2% | LOX IMVI melanoma 74.5% | SK-MEL-28 melanoma 33.8%

O=C1/C(=C/c2cccc(Cl)c2)CCc2ccccc21
inactive: HCT-15 colon 93.7% | HT29 colon 91.2% | SNB-75 CNS 72.5% | SNB-19 CNS 87.1% | PC-3 prostate 89.7% | SK-MEL-5 melanoma 101% | UACC-62 melanoma 97.7% | LOX IMVI melanoma 90.9% | SK-MEL-28 melanoma 106%

O=[N+]([O-])c1ccc2[nH]cc(-c3c4ccccc4cc4[nH]c5ccc([N+](=O)[O-])cc5c34)c2c1
inactive: HCT-15 colon 19.9% | HT29 colon 13.4% | SNB-75 CNS 16.6% | SNB-19 CNS 47.6% | PC-3 prostate 17.2% | SK-MEL-5 melanoma 23.2% | UACC-62 melanoma 28.6% | LOX IMVI melanoma 21.3% | SK-MEL-28 melanoma 28.1%

C/C(=C\CCc1ccoc1)CC/C=C(\C)CCCN1CCSCC1
inactive: HCT-15 colon 43.3% | HT29 colon 45.8% | SNB-75 CNS 93.4% | SNB-19 CNS 87.8% | U251 CNS 76.7% | SK-MEL-5 melanoma 37.8% | UACC-62 melanoma 75.3% | SK-MEL-28 melanoma 88.7%

NC(=NCCCCCCN=C(N)/N=C(\N)Nc1ccc(Cl)cc1)/N=C(\N)Nc1ccc(Cl)cc1
active: HT29 colon 7.91% | SNB-75 CNS -7.16% | U251 CNS -5.76% | SK-MEL-5 melanoma -95.7% | UACC-62 melanoma 8.7%
inactive: HCT-15 colon 17.2% | SNB-19 CNS 13.7% | LOX IMVI melanoma 23.4% | SK-MEL-28 melanoma 32.8%

CCCn1c(N)c(C(=O)CNc2ccc(I)cc2)c(=O)[nH]c1=O
inactive: HCT-15 colon 22.7% | HT29 colon 41.7% | SNB-75 CNS 81.8% | SNB-19 CNS 88.7% | U251 CNS 28.8% | SK-MEL-5 melanoma 60.2% | UACC-62 melanoma 37.1% | LOX IMVI melanoma 18.7% | SK-MEL-28 melanoma 51.7%

Nc1ccccc1-c1ccn[nH]1
inactive: HCT-15 colon 85.2% | HT29 colon 106% | SNB-75 CNS 61.9% | SNB-19 CNS 97.4% | U251 CNS 96.7% | SK-MEL-5 melanoma 96.6% | UACC-62 melanoma 48.4% | LOX IMVI melanoma 68.6% | SK-MEL-28 melanoma 110%

COc1ccc(/C=C/C(=O)c2cccc(NS(C)(=O)=O)c2)cc1
inactive: HCT-15 colon 67.5% | HT29 colon 49.1% | SNB-75 CNS 68.6% | SNB-19 CNS 87.9% | U251 CNS 37.6% | SK-MEL-5 melanoma 90.4% | UACC-62 melanoma 76% | LOX IMVI melanoma 75% | SK-MEL-28 melanoma 110%
